Abs 340nm: compounds absorbing at 340 nm; 65,000 tested, under 10 active; compound absorbance at 340 nm, fold over control; fold change at 10 µM; AID 708;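 active = at 10 µM dose, initial 340 nm absorbance at least 2 fold that of control wells; inactive = change under 2 fold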;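 also: initial absorbance extrapolated from kinetic A340 decline of NADH oxidation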
MK inhibit: blocks S. pneumoniae mevalonate kinase | purified MK, PK/LDH-coupled NADH absorbance 340 nm | AID 555 | actives 0.48% (n = 65,000) | inhibition, % at 10 µM;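 active = ranked among the strongest by inhibition in the single 10 µM screen, a fixed top-ranked set picked for dose follow-up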
Spn DPM-DC inh: blocks S. pneumoniae diphosphomevalonate decarboxylase | purified DPM-DC, PK/LDH coupled NADH fluorescence | calls only at 10 µM | actives 0.49% (n = 65,000);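 active = the 320 compounds with the highest percent inhibition in the single-dose primary screen, excluding strongly autofluorescent ones, cut at about 32% in these data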;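 also: kinetic rate of NADH fluorescence loss reporting ADP formed by the decarboxylase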
Spn PMK inh: S. pneumoniae PMK inhibition; purified PMK, PK/LDH-coupled NADH absorbance 340 nm; actives 0.49% (n = 65,000); inhibition, % at 10 µM; AID 539;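 active = top-ranked compounds by inhibition in the single 10 µM screen, taking a fixed number of the strongest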;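 also: 0% = full reaction with DMSO carrier and 100% = background rate without enzyme reaction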
Fluor 339 460: intrinsic fluorescence of library compounds, ex339/em460 – biochemical, MLSMR library, data from DPM-DC assay, artefact control, profiling panel; compound autofluorescence, ex339/em460 nm, NADH buffer; active compounds read high; 1 = no-compound wells, NADH background; fluorescence fold increase at 10 µM; actives 5.5% (n = 65,000); AID 709;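 active = at 10 µM, mean starting fluorescence two-fold or more over control wells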;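 also: signal is the first read of a kinetic run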
NADH coupling: blocks coupling enzymes of NAD/NADH assays | AID 774 | actives 0.02% (n = 65,000) | IC50, µM (series often up to 10 µM), inactives show at the top dose inhibition | coupled PK/LDH NADH assays, four targets;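 active = single-dose screening hits from any of four coupled enzyme assays that gave an IC50 when retested across doses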;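 also: the DPM-DC format reads NADH fluorescence rather than 340 nm absorbance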
An asterisk follows results filed as active; i = inactive; nt = no result shown; + = active, no number. Hits are enriched below; roughly 6.8% of the tested compounds scored in any of these assays.

SMILES	Abs 340nm	MK inhibit	Spn DPM-DC inh	Spn PMK inh	Fluor 339 460	NADH coupling
Fc1cccc(-c2cc3nc4c(c(N5CCN(c6cnccn6)CC5)n3n2)CCCC4)c1	0.99	10.0	nt	12.0	2.36*	5.0%
CCCN1CCN(CCCNC(=O)Cn2nc(-c3ccccc3)ccc2=O)CC1	1	7.0	i	27.0*	1.13	11.0%
O=C(CCn1cccc1)NCc1ccc(Cl)cc1	0.99	0.0	i	8.0	1.15	3.0%
CCOC(=O)c1oc2ccccc2c1NC(=O)c1ccccc1OC	1.03	5.0	i	13.0	1.49	6.0%
Cc1cc(OC(=O)c2ccc(S(=O)(=O)N(C)C)cc2)cc(=O)o1	0.97	4.0	i	18.0	1.1	7.0%
NC(=O)CC1NC(=O)c2ccccc21 (stereo not given)	1.03	4.0	i	11.0	1.07	5.0%
CCCn1nc(NC(=O)c2cccs2)c2cc3cc(OC)ccc3nc21	1	10.0	nt	16.0	2.03*	4.0%
COc1cc(NC(=O)c2ccco2)c(OC)cc1NC(=O)CCC(=O)Nc1cc(C)ccc1C	1.04	7.0	+	8.0	2.74*	37.0%
Cc1oc2ccccc2c1-c1cn2c(n1)SCC2	1.06	15.0	nt	17.0	3.63*	16.0%
COc1ccccc1OCc1nc(Cc2ccc(Cl)cc2)no1	0.99	9.0	i	7.0	1.05	8.0%
Brc1ccc(OCCOCCN2CCOCC2)cc1	1.02	2.0	i	9.0	1.08	4.0%
O=C(NC1=NCCS1)c1ccc(-c2ccc(Cl)cc2)o1	1.31	3.0	nt	10.0	2.09*	7.0%
CCOC(=O)c1c(C)[nH]c(C(=O)C(C)OC(=O)c2cccc(OCc3c(C)noc3C)c2)c1C (stereo not given)	1.01	0.0	i	11.0	1.07	4.0%
O=C(NC1CC2CCC(C1)N2C(=O)NCc1ccccc1)C1CC1 (stereo not given)	0.93	1.0	i	20.0	1.09	7.0%
CC(=O)c1cccc(S(=O)(=O)NCC(c2ccco2)N2CCCCC2)c1 (stereo not given)	0.99	0.0	i	9.0	1.04	3.0%
N#Cc1cc2c(nc1SCC(=O)Nc1nccs1)CCCCC2	1	7.0	i	0.0	1.76	5.0%
COc1ccc(C(=O)Cn2c(=O)c(CCC(=O)O)nn3c4ccccc4nc23)cc1OC	1.08	11.0	i	11.0	2.83*	17.0%
COCC(=O)Nc1nnc(-c2cccs2)s1	1.1	0.0	i	4.0	1.94	5.0%
COc1ccc(-c2nc(C#N)c(N3CCN(c4cccc(Cl)c4)CC3)o2)cc1OC	1	16.0	i	18.0	2.07*	11.0%
Cc1ccc2c(c1)cc(CN(Cc1ccccc1)C(=O)N(C)C)c1nnnn12	0.99	7.0	i	14.0	1.03	7.0%
Cc1cc(NCCN2CCOCC2)n2c(nc3ccccc32)c1C#N	1.13	15.0	nt	7.0	3.74*	11.0%
O=C(c1cccc(F)c1)N1CCN(Cc2ccco2)CC1	1.06	44.0*	i	3.0	1.11	16.0%
Cc1cc(-c2ccccc2)nc(=O)[nH]1	1.01	5.0	i	9.0	1.13	5.0%
CCOC(=O)c1cnc2cc3c(cn2c1=O)CCCC3	1.15	5.0	nt	16.0	5.02*	11.0%
CCCN1CC=C2C(C#N)=C(N)C(C#N)(C#N)C(c3cccc(OC)c3OC)C2C1 (stereo not given)	1.01	0.0	i	12.0	2.17*	4.0%
SMILES	Abs 340nm	MK inhibit	Spn DPM-DC inh	Spn PMK inh	Fluor 339 460	NADH coupling
CC1CCN(C(=O)CSc2nc(N)c3c4c(sc3n2)CN(C)CC4)CC1	1.1	5.0	nt	0.0	2.09*	3.0%
O=C(NCc1cccnc1)C1CCCCN1S(=O)(=O)c1ccc(F)cc1 (stereo not given)	0.97	13.0	i	11.0	1.1	8.0%
Cc1cccc(-n2c(=O)[nH]c3c(C(N)=O)nc(CC(C)C)nc32)c1	1.04	0.0	nt	9.0	5.11*	5.0%
Cc1c(NC(=O)C(C)Sc2nnc(-c3ccccc3)o2)c(=O)n(-c2ccccc2)n1C (stereo not given)	1	7.0	i	4.0	1.03	4.0%
CC(C)OC(=O)CC1=NC(=O)CS1	1.03	15.0	i	0.0	1.08	5.0%
CC(OC(=O)c1ccccc1NCc1ccco1)C(=O)Nc1ncc(Cl)cc1Cl (stereo not given)	1.12	3.0	nt	0.0	2.23*	2.0%
Cc1cc(C)n2nc3ccccc3c2n1	1.05	2.0	i	10.0	1.98	4.0%
O=c1c2cc(N3CCOCC3)ccc2[nH]c(=S)n1CCCN1CCCCC1	1.02	0.0	i	16.0	2.15*	5.0%
Clc1ccc(OCCn2ccnc2)c(Cl)c1	1.07	6.0	i	3.0	1.1	4.0%
Cc1cc2n(n1)C(c1c[nH]c3ccccc13)Nc1ccccc1-2 (stereo not given)	1.1	0.0	i	0.0	2.35*	7.0%
COC(=O)c1ccc(CSc2nnc(-c3ccncc3)n2Cc2ccccc2)o1	0.99	11.0	i	3.0	1.11	5.0%
Cn1c2ccccc2c2c(C(=O)NCc3ccco3)cn(C3CCCCC3)c(=O)c21	1.05	7.0	nt	15.0	2.11*	11.0%
CCOC(=O)COc1ccc(-c2nnc(-c3ccccc3)o2)cc1	0.99	8.0	i	8.0	1.25	5.0%
COc1ccc(C2N=C(c3ccccc3)C(C)(C)N2O)cc1OC (stereo not given)	1.04	1.0	i	0.0	1.07	0.0%
Cc1cc(N2CCCC2)nc(-c2ccccc2O)n1	0.98	7.0	i	15.0	2.64*	14.0%
CC1(c2ccncc2)Nc2ccccc2-c2nc3ccccc3n21 (stereo not given)	1.01	1.0	i	12.0	1.66	6.0%
O=C(Cn1c(=O)oc2ccccc21)N1CCN(c2ccc(N3CCOCC3)nn2)CC1	1.06	7.0	nt	16.0	2.12*	12.0%
Cn1c(/C=N/c2nc3ccccc3[nH]2)nc2ccccc21	1.03	7.0	i	5.0	1.16	6.0%
COC(=O)Cc1c(C)c2c(O)cc(C)cc2oc1=O	1.06	13.0	nt	0.0	2.14*	7.0%
O=c1c(-c2ccc3c(c2)OCCO3)coc2c(CN3CCOCC3)c(O)ccc12	1.08	11.0	nt	2.0	3.79*	7.0%
COc1ccc2cc3cc(C(=O)NCCc4ccc(OC)c(OC)c4)oc3nc2c1	1.08	1.0	nt	10.0	4.61*	6.0%
CC(=O)c1cccc(NC(=O)c2ccc(Br)o2)c1	1.06	0.0	i	5.0	1.09	2.0%
CCc1ccc2[nH]c(=O)c(CN(CCCN3CCOCC3)C(=O)Nc3ccc(Cl)cc3)cc2c1	0.99	3.0	i	10.0	1.22	4.0%
CN(C(=O)c1ccccn1)c1nnc(-c2ccncc2)s1	0.98	11.0	nt	9.0	2.26*	4.0%
Cc1c(Cc2ccccc2)c(=O)oc2cc(OCc3nn[nH]n3)ccc12	1.13	0.0	nt	8.0	3.8*	4.0%
CN1CC=C2C(C#N)=C(N)C(C#N)(C#N)C(c3cccc(Cl)c3Cl)C2C1 (stereo not given)	0.99	19.0	i	0.0	1.59	4.0%

Source: PubChem BioAssay (SRMLSC)
